# Results published in PubChem BioAssay AID1159580 (chemical genetic matrix, 2015).
# “And” between values parts separate entries of the source, which are not always exact repeats. Equal entries are not always repeated. Among all 5,500 compounds or so, about 2,000 (36%) were called active. Roughly 18% stayed inconclusive and do not appear here. This is one part of the list. Unmarked numbers belong to inactive results. Cut-off read from the data, not from the text of the source: active = normalized growth mostly below about 0.91 (no sharp cut-off); inconclusive = no clear call, values can overlap the other calls; inactive = mostly above about 0.92.
# Test: chemical genetic growth profiling, strain panel (AID 1159580);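 note: tested at 20 µM; growth read once vehicle control cultures reached saturation at 30 °C; 1 = growth at the plate median or of vehicle wells; lower values mean less growth of the strain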
# Details: S. cerevisiae deletion strains, growth OD
compound,measurement,setting,value
CC(=O)O[C@]1(C(C)=O)CCC2C3C[C@H](C)C4=CC(=O)CC[C@]4(C)C3CC[C@@]21C (stereo partly drawn),normalized growth,"locus YAL021C, strain ccr4, stronger effect = lower value",1
same,normalized growth,"locus YAL026C, strain drs2, stronger effect = lower value",0.992
same,normalized growth,"locus YAL030W, strain snc1, stronger effect = lower value",0.968
same,normalized growth,"locus YBL061C, strain skt5, stronger effect = lower value",0.964
same,normalized growth,"locus YBR009C, strain hhf1, stronger effect = lower value",0.955
same,normalized growth,"locus YBR021W, strain FUR4, stronger effect = lower value",0.993
same,normalized growth,"locus YBR023C, strain chs3, stronger effect = lower value",0.924
same,normalized growth,"locus YBR171W, strain sec66, stronger effect = lower value",0.95
same,normalized growth,"locus YBR229C, strain ROT2, stronger effect = lower value",0.993
same,normalized growth,"locus YBR231C, strain swc5, stronger effect = lower value",0.971
same,normalized growth,"locus YBR279W, strain paf1, stronger effect = lower value",0.97
same,normalized growth,"locus YCL011C, strain gbp2, stronger effect = lower value",0.931
same,normalized growth,"locus YCL016C, strain dcc1, stronger effect = lower value",0.916
same,normalized growth,"locus YCL029C, strain bik1, stronger effect = lower value",0.957
same,normalized growth,"locus YCL061C, strain MRC1, stronger effect = lower value",0.965
same,normalized growth,"locus YCL069W, strain vba3, stronger effect = lower value",0.958
same,normalized growth,"locus YCR088W, strain abp1, stronger effect = lower value",0.961
same,normalized growth,"locus YDL005C, strain med2, stronger effect = lower value",0.959
same,normalized growth,"locus YDL035C, strain GPR1, stronger effect = lower value",1.01
same,normalized growth,"locus YDL040C, strain nat1, stronger effect = lower value",0.971
same,normalized growth,"locus YDL074C, strain BRE1, stronger effect = lower value",0.983
same,normalized growth,"locus YDL101C, strain DUN1, stronger effect = lower value",0.993
same,normalized growth,"locus YDL185W, strain tfp1, stronger effect = lower value",0.956
same,normalized growth,"locus YDL192W, strain arf1, stronger effect = lower value",0.966
same,normalized growth,"locus YDR001C, strain nth1, stronger effect = lower value",0.97
same,normalized growth,"locus YDR069C, strain doa4, stronger effect = lower value",0.992
same,normalized growth,"locus YDR101C, strain arx1, stronger effect = lower value",0.999
same,normalized growth,"locus YDR137W, strain rgp1, stronger effect = lower value",0.839 (active)
same,normalized growth,"locus YDR150W, strain NUM1, stronger effect = lower value",0.99
same,normalized growth,"locus YDR159W, strain sac3, stronger effect = lower value",0.971
same,normalized growth,"locus YDR162C, strain NBP2, stronger effect = lower value",0.993
same,normalized growth,"locus YDR195W, strain ref2",1.07
same,normalized growth,"locus YDR297W, strain sur2, stronger effect = lower value",0.971
same,normalized growth,"locus YDR318W, strain mcm21, stronger effect = lower value",0.961
same,normalized growth,"locus YDR334W, strain swr1, stronger effect = lower value",0.96
same,normalized growth,"locus YDR335W, strain msn5, stronger effect = lower value",0.971
same,normalized growth,"locus YDR388W, stronger effect = lower value",0.989
same,normalized growth,"locus YDR392W, strain spt3, stronger effect = lower value",0.635 (active)
same,normalized growth,"locus YDR502C, strain sam2, stronger effect = lower value",0.954
same,normalized growth,"locus YEL003W, strain gim4, stronger effect = lower value",0.987
same,normalized growth,"locus YEL037C, strain rad23, stronger effect = lower value",0.962
same,normalized growth,"locus YEL061C, strain CIN8 (second series), stronger effect = lower value",0.97
same,normalized growth,"locus YEL061C, strain CIN8, stronger effect = lower value",0.991
same,normalized growth,"locus YER015W, strain faa2, stronger effect = lower value",0.969
same,normalized growth,"locus YER016W, strain bim1, stronger effect = lower value",0.975
same,normalized growth,"locus YER110C, stronger effect = lower value",0.96
same,normalized growth,"locus YER111C, strain swi4, stronger effect = lower value",0.96
same,normalized growth,"locus YER155C, strain BEM2 (second series), stronger effect = lower value",0.976
same,normalized growth,"locus YER155C, strain BEM2, stronger effect = lower value",0.98
same,normalized growth,"locus YER167W, strain BCK2, stronger effect = lower value",0.977
same,normalized growth,"locus YFR010W, strain ubp6, stronger effect = lower value",0.981
same,normalized growth,"locus YGL078C, strain dbp3, stronger effect = lower value",0.982
same,normalized growth,"locus YGL086W, strain mad1, stronger effect = lower value",0.995
same,normalized growth,"locus YGL167C, strain pmr1, stronger effect = lower value",0.948
same,normalized growth,"locus YGL173C, strain kem1, stronger effect = lower value",0.969
same,normalized growth,"locus YGL227W, strain vid30, stronger effect = lower value",0.969
same,normalized growth,"locus YGL240W, strain doc1, stronger effect = lower value",0.98
same,normalized growth,"locus YGL248W, strain PDE1, stronger effect = lower value",0.992
same,normalized growth,"locus YGL253W, strain hxk2, stronger effect = lower value",0.91
same,normalized growth,"locus YGR135W, strain pre9, stronger effect = lower value",0.912
same,normalized growth,"locus YGR252W, strain gcn5, stronger effect = lower value",0.926
same,normalized growth,"locus YHR013C, strain ard1, stronger effect = lower value",0.968
same,normalized growth,"locus YHR027C, strain rpn1, stronger effect = lower value",0.984
same,normalized growth,"locus YHR030C, strain SLT2, stronger effect = lower value",0.997 and 0.999
same,normalized growth,"locus YHR079C, strain IRE1 (second series), stronger effect = lower value",0.979
same,normalized growth,"locus YHR079C, strain IRE1, stronger effect = lower value",0.98
same,normalized growth,"locus YHR094C, strain hxt1, stronger effect = lower value",0.991
same,normalized growth,"locus YHR129C, strain ARP1, stronger effect = lower value",0.993
same,normalized growth,"locus YHR142W, strain chs7, stronger effect = lower value",0.841 (active)
same,normalized growth,"locus YHR200W, strain rpn10, stronger effect = lower value",0.982
same,normalized growth,"locus YIL066C, strain RNR3, stronger effect = lower value",0.991
same,normalized growth,"locus YIL073C, strain SPO22, stronger effect = lower value",0.932
same,normalized growth,"locus YIL125W, strain kgd1, stronger effect = lower value",0.996
same,normalized growth,"locus YIR030C, strain dcg1, stronger effect = lower value",0.962
same,normalized growth,"locus YJL092W, strain hpr5, stronger effect = lower value",0.964
same,normalized growth,"locus YJL095W, strain BCK1 (second series), stronger effect = lower value",0.953
same,normalized growth,"locus YJL095W, strain BCK1, stronger effect = lower value",0.961 and 1
same,normalized growth,"locus YJL115W, strain asf1, stronger effect = lower value",0.969
same,normalized growth,"locus YJL129C, strain trk1, stronger effect = lower value",0.902
same,normalized growth,"locus YJL134W, strain LCB3, stronger effect = lower value",0.993
same,normalized growth,"locus YJL154C, strain vps35, stronger effect = lower value",0.964
same,normalized growth,"locus YJL164C, strain tpk1, stronger effect = lower value",0.97
same,normalized growth,"locus YJL166W, strain qcr8, stronger effect = lower value",0.926
same,normalized growth,"locus YJL168C, strain set2, stronger effect = lower value",0.985
same,normalized growth,"locus YJL187C, strain SWE1 (second series), stronger effect = lower value",0.985
same,normalized growth,"locus YJL187C, strain SWE1, stronger effect = lower value",0.976
same,normalized growth,"locus YJR043C, strain POL32, stronger effect = lower value",1.03
same,normalized growth,"locus YJR066W, strain TOR1, stronger effect = lower value",0.958
